The source of these data is PubChem BioAssay AID588335 (The Scripps Research Institute Molecular Screening Center, 2011).

About 4,500 (1.2%) of roughly 360,000 compounds were called active. Cut-off read from the data, not from the text of the source: active = inhibition above about 30%; inactive = the rest. The sample as a whole holds a higher share of actives than the screen did.

A short description of this assay: inhibition of GDH and TPI enzymes – biochemical, absorbance, full deck, artefact control for M. tuberculosis FBA inhibitor project, primary screen (AID 588335).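 Note: 0% = DMSO wells and 100% = wells lacking the enzyme.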 The note with it: GDH-TPI coupled enzyme counterscreen, NADH absorbance; at 4.8 µM; active compounds read high.
As to `CCC(C)(C)NC(=O)C(c1ccc(O)cc1)N(Cc1ccco1)C(=O)CCC(=O)Nc1ccccn1` (centres undefined), the inhibition is 0% (inactive). Under `CCCCOc1ccc(Cl)cc1CSc1nncn1N` stands -8.67% (inactive); under `CC(C)Oc1ccc(C2NC(=O)NC2=O)cc1` (centres undefined), 1.41% (inactive); under `CCCN(CC(=O)NC(=O)NC1CCCCC1)CC(=O)Nc1cc(Cl)ccc1Cl`, -7.58% (inactive). With `O=C(NCCc1ccccn1)c1cc(-c2ccc(Cl)cc2)nc2ccccc12` the figure was 19.5% (inactive); with `CC1CCN(C(=O)COC(=O)c2cc(=O)[nH]c3ccccc23)CC1`, 13.7% (inactive).

For `CN(C)c1ccc(C=NCCc2ccc(S(N)(=O)=O)cc2)cc1`, the inhibition is 54.4% (active).

For the compound `N#CC1(Nc2ccc3c4c(cccc24)CC3)CCCCC1`, the inhibition is 18.6% (inactive). With `CCC1Sc2ccc(S(=O)(=O)CCC(=O)NCc3cccs3)cc2NC1=O` (centres undefined) the figure was 10% (inactive); with `CN(CC(=O)Nc1ccccc1F)CC(=O)Nc1ccccc1Br`, -8.02% (inactive); with `Cc1ccc(NC(=O)c2nc[nH]c2C(=O)N2CCCCC2)c(C(=O)c2ccccc2)c1`, 16.6% (inactive).

As for `O=C(NCc1ccco1)/C(=C/c1cccc([N+](=O)[O-])c1)NC(=O)c1ccco1`, the inhibition is -4.48% (inactive). Regarding `CSc1ccccc1NC(=O)c1cnc2sc(C)cn2c1=O`, the inhibition was 32.6% (active).

Regarding `Cc1ccc(OCCCC(=O)Nc2ccc(N3CCOCC3)cc2)cc1`, the inhibition was -5.32% (inactive). As to `CC(C)Cc1nc(Cl)c(C#N)c2c1CCC2`, the inhibition is -7.66% (inactive).

For `CN(CCO)c1ccc(/C=N/Nc2nncc3ccccc23)cc1`, the inhibition was 15.2% (inactive). Under `O=C(NCc1ccccc1Cl)C1CCC(CNc2c(N3CCCCC3)c(=O)c2=O)CC1` (centres undefined) stands 4.69% (inactive). With `Cc1ccc(NC(=O)C(=O)NCc2ccco2)c(C)c1` the figure was 2.52% (inactive); with `CCc1ccc(-n2c(SCc3cc(=O)n4cc(Br)ccc4n3)nc3[nH]ncc3c2=O)cc1`, 24% (inactive). With `CCn1ccnc1CNC(=O)CC1C(=O)NCCN1CCCc1ccccc1` (centres undefined), the inhibition is 1.04% (inactive). For `COc1cccc(C(=O)Nc2nnc(S(=O)(=O)N3CCCCC3)s2)c1`, the inhibition is 40.7% (active). Regarding `Cc1ccc(C(=O)N/C(=C\c2cn(C)c3ccccc23)C(=O)N2CCN(C)CC2)cc1`, the inhibition is 18.5% (inactive).

Take `O=C(NC(=S)Nc1cc(C(F)(F)F)ccc1N1CCOCC1)c1ccc(-c2cccc(Cl)c2)o1`: the inhibition is -2.21% (inactive). On to `Cc1cc2c(C)nc(N/N=C/c3ccccc3)nc2o1`, for which the inhibition is 28.5% (inactive). With `CN(CCC1CCOCC1)Cc1cn[nH]c1-c1ccc(-c2ccccc2)cc1` the figure was 13% (inactive); with `Cc1ccc(N2CCN(S(=O)(=O)N(C)C)CC2)cc1Cl`, 8.64% (inactive).

Consider `C/C(=N\NC(=O)C(N)=O)c1ccc2c(c1)OCCO2`, for which the inhibition is 0.63% (inactive). With `COC(=O)c1c(-c2ccsc2)oc2ccc(-c3cc(OC)c(OC)c(OC)c3)cc12` the figure was 10.3% (inactive); with `O=C(N/N=C/c1ccc(O)cc1)/C(=C/c1ccc([N+](=O)[O-])cc1)NC(=O)c1ccccc1`, 39% (active); with `Cn1nccc1/C=N\NC(=O)c1ccc(Cl)cc1`, -10.2% (inactive).

In the case of `Nc1nc(O)c(CC(=O)O)s1`, the inhibition is 5.96% (inactive).

Regarding `Cc1ccc(NC(=O)/C(=C/c2ccc([N+](=O)[O-])cc2)NC(=O)c2ccccc2)cc1`, the inhibition was 49.4% (active). With `COc1ccc(-c2cc(C(=O)NC(Cc3c[nH]c4ccccc34)C(=O)O)c(C)o2)cc1OC` (centres undefined) the figure was 1.44% (inactive). For `CCOc1ccccc1/C=N/Nc1nc2ccccc2o1`, the inhibition is 8.78% (inactive). Turning to `CCN(CC)C(=O)C1CCCN(Cc2cccc(Cl)c2)C1` (centres undefined), the inhibition is 11.3% (inactive).

Consider `CCNC(=S)N(CCN(CC)CC)Cc1cc2cc3c(cc2[nH]c1=O)OCCO3`, for which the inhibition was 27.9% (inactive). As to `CN1CCN(C(=O)c2ccc(-c3ccc(Br)cc3)o2)CC1`, the inhibition was 3.5% (inactive). With `O=[N+]([O-])c1ccc2oc(-c3cccc(O)c3)nc2c1` the figure was 15.8% (inactive); with `CCOc1ccc(NC(=S)NC(=O)/C=C/c2ccc(OC)cc2)c([N+](=O)[O-])c1`, 11.6% (inactive); with `COc1cc(/C=N\Nc2nc(-c3cccs3)c(NC(C)=O)s2)ccc1O`, 34.8% (active). Under `CC(c1ccco1)N(C(=O)c1ccc(S(=O)(=O)N2CCCCC2)cc1)c1ccccn1` (centres undefined) stands 3.73% (inactive). In the case of `CCc1ccc(C(=O)C(C)OC(=O)CN2C(=O)NC3(CCCC3)C2=O)cc1` (centres undefined), the inhibition is 6.99% (inactive). With `Cc1ccc(C(=O)Nc2ccn(C)n2)cc1`, the inhibition was -9.27% (inactive). With `Cc1c(C(=O)NC2CCCCC2)oc2ccccc12` the figure was 5.98% (inactive); with `O=C(C[C@H]1C(=O)N(c2ccc(F)c(F)c2)C[C@@H]1Cc1ccccc1)Nc1ccccc1`, -1.2% (inactive).

Regarding `Cc1nc(-c2ccc(Cl)cc2)sc1C(=O)CBr`, the inhibition is 22.6% (inactive).

For `CCCC(CCC(=O)OC)(C(=O)OCC)c1csc(N)n1` (centres undefined), the inhibition is 13% (inactive). Under `CCOC(=O)c1c(/N=C/c2cc(C)ccc2O)sc2c1CCC2` stands 9.89% (inactive).

For `O=C(/C=C/c1ccc2c(c1)OCCO2)c1ccc(O)cc1`, the inhibition was 37.5% (active). For `Cc1ccc(/C=N/NC(=O)Cn2ccc(C(F)(F)F)n2)o1`, the inhibition was 7.37% (inactive).

With `O=C(CCN1C(=O)c2ccccc2C1=O)NCCCn1ccnc1`, the inhibition is -1.58% (inactive). Turning to `CCc1nnc(NC(=O)/C=C/c2ccc(C)o2)s1`, the inhibition was 40.7% (active). With `CCOC(=O)c1cccnc1NC(=O)c1ccncc1` the figure was -7.37% (inactive); with `COc1ccc(Nc2cc(Sc3ccc(OC)cc3)ncn2)cc1`, -3.81% (inactive). In the case of `Cc1nc(-c2ccccc2)sc1C(=O)/C=C/c1ccccc1`, the inhibition is 31.8% (active).

As to `Nc1nc(Nc2ccccc2)nc(NCCO)c1[N+](=O)[O-]`, the inhibition is 39.5% (active). Under `OC(c1nnc(-c2ccccc2)o1)c1cccs1` (centres undefined) stands -12.3% (inactive); under `CC(C)(C)C1CCC(OC(=O)CCC(=O)Nc2ccccc2)CC1` (centres undefined), -9.56% (inactive). Consider `CC(=CCOc1ccc2ccc(=O)oc2c1)C1=CC(=O)C(C)(C)O1`, for which the inhibition is 32.7% (active). With `CCc1nnc(NC(=O)CCC(=O)N2CCN(c3cc(C)ccc3C)CC2)s1` the figure was -2.21% (inactive). With `O=C(NCc1ccncc1)C(=O)NCC1OCCN1S(=O)(=O)c1ccc(Br)cc1` (centres undefined) the figure was 3.11% (inactive).

With `O=C(COC(=O)COc1cc(Cl)c(Cl)cc1Cl)NC1CC1`, the inhibition was 7.02% (inactive). Turning to `CSc1nc2nc3c(c(=O)n2[nH]1)CCC3`, the inhibition was 5.66% (inactive). With `O=C(Nc1ccc(C(=O)O)cc1)/C(=C\c1ccccc1)NC(=O)c1ccc(Br)cc1` the figure was -8.77% (inactive); with `COc1cccc(-c2nc3ccc(N4CCN(C)CC4)cc3[nH]2)c1`, 31.7% (active). With `O=C(CN1CCN(Cc2ccccc2)CC1)Nc1ccc(F)c(F)c1` the figure was -9.79% (inactive); with `CC(NC(=O)C(=O)Nc1nccs1)c1ccccc1` (centres undefined), 9.56% (inactive).

As to `O=C1/C(=C\c2ccc3c(c2)OCO3)N2CCC1CC2`, the inhibition is 33.3% (active).

Consider `CC(=O)Nc1ccc(S(=O)(=O)NCC(=O)OCC(=O)c2ccc[nH]2)cc1`, for which the inhibition is 4.57% (inactive). For the compound `O=C(N/N=C/c1ccc2c(c1)OCO2)c1ccc(Cn2cc([N+](=O)[O-])cn2)o1`, the inhibition was 43.3% (active). Under `CCOCCCNC(=O)C(NC(=O)c1ccc(=O)[nH]c1)c1ccc(Cl)cc1` (centres undefined) stands 14.7% (inactive); under `CCOC(=O)[C@H]1CCC[C@@H](NS(=O)(=O)c2ccc(NC(C)=O)cc2)C1`, -3.39% (inactive); under `Nc1ncnc(Nc2cccc(Cl)c2Cl)n1`, 6.09% (inactive). Regarding `CSc1ncccc1C(=O)Nc1nc2ccc(F)cc2s1`, the inhibition was 8.2% (inactive). Under `COCCCN1C(=O)C(=O)/C(=C(/O)c2ccc(S(=O)(=O)N3CCOCC3)cc2)C1c1ccc(F)cc1` (centres undefined) stands 31% (active); under `COc1cc(C(=S)NC2CCCCC2)ccc1O`, 2.87% (inactive). With `NC(=O)CC(NC(=O)Cc1ccc(Br)cc1)c1ccc(NC2CC3CCC2C3)c([N+](=O)[O-])c1` (centres undefined) the figure was -1.99% (inactive); with `CC(=O)Nc1nc(C)c(-c2csc(Nc3ccc(S(N)(=O)=O)cc3)n2)s1`, 33.8% (active); with `Cc1cc(Br)ccc1NC(=S)NC1CCCC1`, 13.7% (inactive).

On to `CCCSc1nc2sc3c(c2c(=O)n1-c1ccc(OC)cc1)CCN(C)C3`, for which the inhibition was 14.5% (inactive).

On to `C=CCc1cccc2cc(C(=O)OCC)c(=O)oc12`, for which the inhibition was 10.2% (inactive).

Take `COc1cc(/C=C/C(=O)Nc2ccc(OC)c(S(=O)(=O)N3CCOCC3)c2)ccc1OCC#N`: the inhibition is 34.9% (active). Under `CCCNS(=O)(=O)c1ccc(CCC(=O)NCc2cccnc2)cc1` stands 1.83% (inactive). Take `O=C(c1ccc(Cn2cc([N+](=O)[O-])cn2)o1)N1CCCC1`: the inhibition is -17.2% (inactive). In the case of `CCCCSc1[nH]c(=O)c(C(=O)OCC)cc1C#N`, the inhibition was 36.1% (active). As to `Cn1cnnc1Sc1ccc(S(C)(=O)=O)cc1[N+](=O)[O-]`, the inhibition was 13% (inactive). Turning to `S=C(NCC1CCCO1)N1CCN(c2ccc(Cl)c(Cl)c2)CC1` (centres undefined), the inhibition is -2.84% (inactive).

For `CC(C)CN(C(=O)COC(=O)c1ccc2ccccc2c1)c1c(N)n(Cc2ccccc2)c(=O)[nH]c1=O`, the inhibition was 2.15% (inactive). Consider `COc1cccc(C(=O)N/N=C(\C)c2cccc(NC(=O)c3ccc(F)cc3)c2)c1OC`, for which the inhibition was -1.01% (inactive). Under `Cc1cc(-c2n[nH]c(=S)n2/N=C/C(Br)=C/c2ccccc2)n[nH]1` stands 7.17% (inactive); under `CC(C)(C)c1ccc(NC(=O)COC(=O)CCc2nc3ccccc3c(=O)[nH]2)cc1`, 3.69% (inactive); under `Cc1ccc(/C=N/NC(=S)NC2CCCCC2)o1`, 32.4% (active). With `COC(=O)Cn1c(=NC(=O)CSCC(=O)Nc2cc(C)on2)sc2ccccc21` the figure was 3.99% (inactive). Under `CCOc1cc(/C=N/NC(=O)c2cccc(S(=O)(=O)N3CCOCC3)c2)ccc1OCC(=O)N(C)C` stands 26.9% (inactive).

One may read the inhibition as the relative decrease from the control value, in per cent.
